CRFBP-R2 agonist – CRF-BP/CRF-R2 complex agonism; HEK293 CRF-R2/CRF-BP, calcium dye fluorescence (FLIPR); percent of saturating CRF peptide response; activation, % at 13.2 µM; hit rate 0.46% among 350,000; AID 588473;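 active = activation of at least 50%, plus an integration ratio under a set limit after plate pattern correction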;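 also: plate controls were neutral control wells without compound for no effect and CRF at EC100 for full effect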
ABCB6 inh MLPCN – human ABCB6 transporter inhibition; AID 602162; Q9NP58; K562-ABCB6 porphyrin accumulation, flow cytometry, 1 h; hits give low values; fluorescence ratio to DMSO, % at 10 µM; hit rate 0.19% among 360,000;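 active = fluorescence ratio to DMSO below 75%, the collection mean minus 3 SD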;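 also: signal is porphyrin accumulated inside mitochondria; 100% equals median channel fluorescence of DMSO control wells; lower ratio means ABCB6 inhibition with less porphyrin fluorescence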
MEKK3 PB1 HTS – raises or lowers MEK5 binding to the human MEKK3 PB1 domain. Q99759. bead-based flow cytometry, Alexa488-MEK5 binding to MEKK3; actives lie on both sides; 0 = blocked by unlabeled MEK5, 100 = vehicle. binding response (% of control), % at 10 µM. hit rate 1.4% among 290,000. AID 1529;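 active = binding response more than 3 SD above or below the average of its plate-row segment, actives on both sides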;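 also: Alexa488 bead fluorescence after subtracting the streptavidin-only scavenger bead signal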
Target sequence (Q99759 whole entry, looked up, the tested form may be a part): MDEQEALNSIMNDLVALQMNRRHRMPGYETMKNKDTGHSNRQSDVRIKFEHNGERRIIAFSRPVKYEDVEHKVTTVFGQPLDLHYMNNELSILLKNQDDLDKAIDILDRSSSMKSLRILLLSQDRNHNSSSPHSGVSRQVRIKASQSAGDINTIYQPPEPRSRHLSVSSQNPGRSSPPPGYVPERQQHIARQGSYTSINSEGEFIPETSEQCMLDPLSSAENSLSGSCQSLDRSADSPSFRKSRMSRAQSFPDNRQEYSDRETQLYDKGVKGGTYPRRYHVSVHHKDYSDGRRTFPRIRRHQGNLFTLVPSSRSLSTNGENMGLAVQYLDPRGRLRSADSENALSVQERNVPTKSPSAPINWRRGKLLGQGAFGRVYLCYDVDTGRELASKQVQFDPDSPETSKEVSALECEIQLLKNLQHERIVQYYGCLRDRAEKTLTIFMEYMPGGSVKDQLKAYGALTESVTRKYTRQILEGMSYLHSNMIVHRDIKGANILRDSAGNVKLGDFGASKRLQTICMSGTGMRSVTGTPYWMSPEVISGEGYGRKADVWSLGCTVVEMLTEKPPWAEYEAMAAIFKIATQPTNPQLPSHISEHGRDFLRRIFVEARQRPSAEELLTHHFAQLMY
MEKK2 mut-MEK5 – signal of MEK5 binding to mutant human MEKK2 PB1 domain; hit rate 0.35% among 290,000; percent response, % at 10 µM; bead flow cytometry, Alexa488-MEK5 binding to MEKK2 mutant; AID 1530; in the data active = percent response above about 24%, passing the limit was not always enough
MEKK2wt PB1 HTS – raises or lowers MEK5 binding to wildtype human MEKK2 PB1 domain. Q9Y2U5. bead flow cytometry, Alexa488-MEK5 binding to MEKK2 WT; actives lie on both sides. binding response (% of control), % at 10 µM. hit rate 1.1% among 290,000; in the data active = binding response below about 67% or above about 130%
CRFR2-BP antag – blocks CRF-induced signaling of the CRF-BP/CRF-R2 complex. HEK293 CRF-R2/CRF-BP, CRF-induced calcium fluorescence. inhibition, % at 11.8 µM. hit rate 0.59% among 350,000. AID 588475;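 active = inhibition of the ligand-induced calcium signal above about 50% at the single tested concentration, limit read from the data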
MEKK2wt confirm – raises or lowers MEK5 binding to wildtype human MEKK2, retest; shares compounds with MEKK3 PB1 HTS; bead flow cytometry, Alexa488-MEK5 binding to MEKK2 WT; actives lie on both sides; binding response (% of control), % at 10 µM; hit rate 2.4% among 5,900; in the data active = binding response below about 16% or above about 210%; inactive = in between
MEKK2mut-MEK5 – signal of MEK5 binding to mutant human MEKK2, retest. shares compounds with MEKK3 PB1 HTS. bead flow cytometry, Alexa488-MEK5 binding to MEKK2 mutant. percent response, % at 10 µM. hit rate 2% among 5,900. AID 1893; in the data active = percent response mostly above about 71%, no sharp cut-off; inactive = mostly below about 38%;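 also: higher means compound restores mutant binding toward wildtype level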
MEKK3 confirm – MEKK3-MEK5 PB1 inhibition, single concentration confirmation. shares compounds with MEKK3 PB1 HTS. bead flow cytometry, Alexa488-MEK5 binding to MEKK3; hits give low values. binding response (% of control), % at 10 µM. hit rate 1.8% among 5,900. AID 1894;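 active = binding response below 72% of control, or above a set upper limit, though filed actives all read lower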;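 also: 100% = DMSO only wells and 0% = binding blocked by excess unlabeled MEK5; lower values mean stronger disruption of MEK5 binding to MEKK3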
Numbers without * were called inactive; [ ] = remark or other dose. The list is not random: actives were taken first. Their share in the collection is about 2.9%.

Screening COc1ccc(CNC(=O)C[C@H]2C[C@H](C(=O)N3CCCCC3)[C@@]3(C)c4[nH]c5ccc(Cl)cc5c4CCN3C2=O)cc1OC returned CRFBP-R2 agonist 0.0, ABCB6 inh MLPCN 92.0 and CRFR2-BP antag 12.9.
For Cc1ccc2[nH]c(=O)c(COC(=O)C3CCCCC3)cc2c1 the results were CRFBP-R2 agonist 2.3, ABCB6 inh MLPCN 95.0, MEKK3 PB1 HTS 129.0*, MEKK2 mut-MEK5 21.0, MEKK2wt PB1 HTS 119.0, CRFR2-BP antag -38.2, MEKK2wt confirm 97.0, MEKK2mut-MEK5 -18.0 and MEKK3 confirm 96.0.
Screening Cn1ccnc1Sc1cc(NCCCO)c([N+](=O)[O-])c2nonc12 returned CRFBP-R2 agonist 3.7, ABCB6 inh MLPCN 97.0, MEKK3 PB1 HTS 132.0*, MEKK2 mut-MEK5 0.0, MEKK2wt PB1 HTS 113.0, CRFR2-BP antag 12.0, MEKK2wt confirm 101.0, MEKK2mut-MEK5 -2.0 and MEKK3 confirm 99.0.
CCOC(=O)C(OC(=O)c1sc(=S)n(C)c1C)C(C)=O (stereo not drawn) was read as CRFBP-R2 agonist 1.6, ABCB6 inh MLPCN 100.0, MEKK3 PB1 HTS 101.0, MEKK2 mut-MEK5 10.0, MEKK2wt PB1 HTS 107.0 and CRFR2-BP antag -2.3.
For O=[N+]([O-])c1ccc2sc(SCc3nc4ccccn4c3Br)nc2c1 the results were MEKK3 PB1 HTS 138.0*, MEKK2 mut-MEK5 0.0, MEKK2wt PB1 HTS 104.0, MEKK2wt confirm 102.0, MEKK2mut-MEK5 -2.0 and MEKK3 confirm 102.0.
`CCOC(=O)c1cnc(-c2ccccc2)nc1N1CC(C)OC(C)C1` (stereo not drawn) gave CRFBP-R2 agonist 0.7, ABCB6 inh MLPCN 97.0, MEKK3 PB1 HTS 99.0, MEKK2 mut-MEK5 -4.0, MEKK2wt PB1 HTS 97.0 and CRFR2-BP antag -2.9.
`COc1ccccc1/C=C/C(=O)NCC(=O)n1nc(C)cc1C` gave CRFBP-R2 agonist -4.5, ABCB6 inh MLPCN 102.0, MEKK3 PB1 HTS 58.0*[inhibitor], MEKK2 mut-MEK5 -40.0, MEKK2wt PB1 HTS 59.0*[inhibitor], CRFR2-BP antag -5.2, MEKK2wt confirm 101.0, MEKK2mut-MEK5 0.0 and MEKK3 confirm 104.0.
CCOC(=O)CSC1=C(C#N)C(c2ccccc2F)C(C(C)=O)=C(C)N1 (stereo not drawn) was read as CRFBP-R2 agonist -0.8, ABCB6 inh MLPCN 101.0, MEKK3 PB1 HTS 101.0, MEKK2 mut-MEK5 0.0, MEKK2wt PB1 HTS 102.0 and CRFR2-BP antag 18.6.
For COc1ccc(N2C(=O)CCC2(C#N)c2ccc(Br)cc2)cc1 (stereo not drawn) the results were CRFBP-R2 agonist 0.4, ABCB6 inh MLPCN 91.0, MEKK3 PB1 HTS 49.0*[inhibitor], MEKK2 mut-MEK5 -25.0, MEKK2wt PB1 HTS 63.0, CRFR2-BP antag -7.0, MEKK2wt confirm 98.0, MEKK2mut-MEK5 -5.0 and MEKK3 confirm 102.0.
`COc1cc(OC)c(OC)cc1/C=C1\Oc2cc(OCC(=O)N3Cc4ccccc4C[C@H]3C(=O)O)ccc2C1=O` gave CRFBP-R2 agonist 34.7, ABCB6 inh MLPCN 129.0, MEKK3 PB1 HTS 98.0, MEKK2 mut-MEK5 -1.0, MEKK2wt PB1 HTS 100.0 and CRFR2-BP antag -28.2.
Screening Cc1cc(C)cc(OCCCC(=O)O)c1 returned CRFBP-R2 agonist -1.8, ABCB6 inh MLPCN 99.0, MEKK3 PB1 HTS 85.0, MEKK2 mut-MEK5 -9.0, MEKK2wt PB1 HTS 87.0 and CRFR2-BP antag 13.1.
COc1ccc2c(c1)c(CC(=O)Nc1ccc(C(C)=O)cc1)c(C)n2C(=O)c1ccc(Cl)cc1 was read as CRFBP-R2 agonist -2.4, ABCB6 inh MLPCN 96.0, MEKK3 PB1 HTS 47.0*[inhibitor], MEKK2 mut-MEK5 1.0, MEKK2wt PB1 HTS 92.0, CRFR2-BP antag 15.8, MEKK2wt confirm 105.0, MEKK2mut-MEK5 -3.0 and MEKK3 confirm 101.0.
`CCc1ccc(Nc2n[n+](-c3ccccc3)c(-c3ccc(SC)cc3)s2)cc1` gave CRFBP-R2 agonist 0.7, ABCB6 inh MLPCN 98.0, MEKK3 PB1 HTS 108.0, MEKK2 mut-MEK5 35.0*, MEKK2wt PB1 HTS 195.0*, CRFR2-BP antag 4.0, MEKK2wt confirm 180.0, MEKK2mut-MEK5 53.0 and MEKK3 confirm 108.0.
`CC1CN(CCCCOc2ccc(Cl)c3ccccc23)CC(C)O1` (stereo not drawn) gave CRFBP-R2 agonist -2.3, ABCB6 inh MLPCN 94.0, MEKK3 PB1 HTS 113.0, MEKK2 mut-MEK5 10.0, MEKK2wt PB1 HTS 162.0*, CRFR2-BP antag 1.8, MEKK2wt confirm 150.0, MEKK2mut-MEK5 22.0 and MEKK3 confirm 105.0.
Cc1ccc(C(=O)c2coc3ccc(O)cc23)cc1 was read as CRFBP-R2 agonist -0.9, ABCB6 inh MLPCN 92.0, MEKK3 PB1 HTS 102.0, MEKK2 mut-MEK5 7.0, MEKK2wt PB1 HTS 102.0 and CRFR2-BP antag 25.6.
Screening Cc1cccc(NC(=S)N/N=C/c2ccc([N+](=O)[O-])s2)c1 returned CRFBP-R2 agonist 5.4, ABCB6 inh MLPCN 362.0, MEKK3 PB1 HTS 86.0, MEKK2 mut-MEK5 -7.0, MEKK2wt PB1 HTS 50.0*[inhibitor], CRFR2-BP antag -20.4, MEKK2wt confirm 63.0, MEKK2mut-MEK5 -23.0 and MEKK3 confirm 91.0.
`COc1ccc(CCNC(=O)COC(=O)C23CC4CC(CC(Br)(C4)C2)C3)cc1` gave CRFBP-R2 agonist 12.8, ABCB6 inh MLPCN 99.0, MEKK3 PB1 HTS 97.0, MEKK2 mut-MEK5 -1.0, MEKK2wt PB1 HTS 96.0 and CRFR2-BP antag -5.6.
Screening Cc1cccc(N2CCN(C(=O)CN3C(=O)NC(C)(C)C3=O)CC2)c1C returned CRFBP-R2 agonist 2.2, ABCB6 inh MLPCN 90.0, MEKK3 PB1 HTS 89.0, MEKK2 mut-MEK5 -19.0, MEKK2wt PB1 HTS 97.0 and CRFR2-BP antag -3.7.
CCn1cc(C(=O)NCc2ccc3c(c2)OCO3)c(=O)c2cc(F)c(N3CCN(C)CC3)cc21 was read as CRFBP-R2 agonist 0.1, ABCB6 inh MLPCN 99.0, MEKK3 PB1 HTS 105.0, MEKK2 mut-MEK5 12.0, MEKK2wt PB1 HTS 138.0*, CRFR2-BP antag -6.5, MEKK2wt confirm 114.0, MEKK2mut-MEK5 7.0 and MEKK3 confirm 106.0.
For CN1C(C(=O)NCc2cccc(C(F)(F)F)c2)CC2Cn3c(nc4ccccc43)C21 (stereo not drawn) the results were CRFBP-R2 agonist -0.6, ABCB6 inh MLPCN 92.0, MEKK3 PB1 HTS 51.0*[inhibitor], MEKK2 mut-MEK5 -5.0, MEKK2wt PB1 HTS 96.0, CRFR2-BP antag 7.3, MEKK2wt confirm 100.0, MEKK2mut-MEK5 -4.0 and MEKK3 confirm 98.0.

Bioassay records as filed in PubChem BioAssay.
